# PubChem BioAssay (Tox21)
# Inconclusive results are not listed. Where a call stands in place of a potency, no number is given. The source made the active and inactive calls. Unless noted, calls follow the shape of the full dose curve.
# Key:
# [1] = Nuclear factor erythroid 2-related factor 2/antioxidant responsive element (Nrf2/ARE) small molecule agonists: luciferase reporter gene qHTS assay in human keratinocytes (AID 1919969); also: nearly all actives have a fitted effect of over 35% in size; also: potency is read from the fitted curve at half-maximal effect
# [2] = target: Gonadotropin-releasing hormone receptor (Homo sapiens) (UniProt P30968); experiment: Human gonadotropin-releasing hormone receptor (GnRHR) small molecule agonists, calcium flux assay in GnRHR-HEK293 cells (AID 1920063); also: nearly all actives have a fitted effect of over 35% in size; also: potency is read from the fitted curve at half-maximal effect
# Chain of Gonadotropin-releasing hormone receptor (Homo sapiens) (P30968 whole entry, looked up): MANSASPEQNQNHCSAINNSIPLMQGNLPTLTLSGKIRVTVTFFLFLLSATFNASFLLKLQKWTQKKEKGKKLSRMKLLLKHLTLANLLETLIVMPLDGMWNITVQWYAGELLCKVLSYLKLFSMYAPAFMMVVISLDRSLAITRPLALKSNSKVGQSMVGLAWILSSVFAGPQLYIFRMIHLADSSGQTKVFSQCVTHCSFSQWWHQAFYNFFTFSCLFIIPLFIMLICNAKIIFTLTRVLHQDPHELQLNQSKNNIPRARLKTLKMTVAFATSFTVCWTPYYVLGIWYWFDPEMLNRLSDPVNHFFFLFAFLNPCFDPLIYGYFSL
# In short: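 We seeded human GnRHR-expressing HEK293 cells for 18 hours, loaded them with calcium dye for an hour at 37 C, added test compounds, and recorded fluorescence intensity kinetically for three minutes.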
# [3] = target: KiSS-1 receptor (Homo sapiens) (UniProt Q969F8); experiment: Human kisspeptin (KISS1R) small molecule agonists, calcium flux assay in KISS1R-HEK293 cells (AID 1920064; active = well fitted activation curve with a large enough effect in the repeat runs; also: potency is read from the fitted curve at half-maximal effect)
# Chain of KiSS-1 receptor (Homo sapiens) (Q969F8 whole entry, looked up): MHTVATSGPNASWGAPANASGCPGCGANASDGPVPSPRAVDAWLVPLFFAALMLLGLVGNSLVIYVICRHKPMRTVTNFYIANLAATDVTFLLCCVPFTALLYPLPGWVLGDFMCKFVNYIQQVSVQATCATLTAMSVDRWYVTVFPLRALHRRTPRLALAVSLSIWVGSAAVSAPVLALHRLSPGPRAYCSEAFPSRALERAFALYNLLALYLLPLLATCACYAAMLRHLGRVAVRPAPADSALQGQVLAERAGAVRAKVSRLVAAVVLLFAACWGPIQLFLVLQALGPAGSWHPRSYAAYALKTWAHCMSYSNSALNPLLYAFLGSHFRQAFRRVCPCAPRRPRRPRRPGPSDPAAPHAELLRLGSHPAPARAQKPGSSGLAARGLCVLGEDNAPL
# In short: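 Kinetic calcium assay, 1 s sampling over 3 min at Ex/Em 480/540, in HEK293 cells engineered with human KISS1R; compounds delivered in DMSO after 1 h dye loading.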
# [4] = G protein-coupled receptor (GPCR) small molecule agonists, calcium flux assay: HEK293 wild type cell line counter screen (AID 1920065); also: potency is read from the fitted curve at half-maximal effect
# In short: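 Calcium-sensitive dye, loaded 1 h at 37 C into cells cultured 18 h, reports compound-evoked calcium release as fluorescence (Ex/Em 480/540), measured over 3 min. Agonist mode; 15-point titrations, triplicate.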
# [5] = p53 small molecule agonists, cell-based qHTS assay with rat liver microsomes (AID 1963578)
# In short: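 p53RE-bla cells were exposed to compounds together with rat liver microsomes (0.5 mg/mL final) and NADPH (0.5 mg/mL final) for 16 h at 37 C, then read by LiveBLAzer beta-lactamase fluorescence after 2 h at room temperature.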
# [6] = p53 small molecule agonists, cell-based qHTS assay with human liver microsomes: qHTS cell viability counter screen (AID 1963579); also: nearly all actives have a fitted effect of over 45% in size
# In short: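 p53RE-bla cells (4,000/well) were pre-incubated 5 h at 37 C, then given compounds in DMSO plus human liver microsomes (0.5 mg/mL final) and NADPH (0.5 mg/mL final) for 16 h at 37 C. Viability was read by CellTiter-Glo luminescence.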
# [7] = p53 small molecule agonists, cell-based qHTS assay: qHTS cell viability counter screen (AID 1963581); also: nearly all actives have a fitted effect of over 45% in size; also: potency is read from the fitted curve at half-maximal effect
# In short: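 Following 5 h attachment, HCT-116 p53RE-bla cells took up compound for 16 h at 37 C; the reporter was read with B/G FRET substrate (2 h RT), and viability then via CellTiter-Glo ATP luminescence.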
# [8] = p53 small molecule agonists, cell-based qHTS assay (AID 1963582; active = well fitted activation curve with a large enough effect in the signal ratio in the repeat runs, not every such curve was filed as active; the % refers to the signal ratio)
# In short: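 In this cell-based concentration-response screen, a p53 response element drives beta-lactamase; cells received DMSO-borne compounds after 5 h culture and were incubated a further 16 h before FRET substrate development.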
# [9] = target: 5-hydroxytryptamine receptor 2A (Homo sapiens) (UniProt P28223); experiment: 5-hydroxytryptamine receptor 2A (HTR2A) small molecule antagonists, cell-based qHTS assay (AID 1963586); also: nearly all actives have a fitted effect of over 45% in size
# Chain of 5-hydroxytryptamine receptor 2A (Homo sapiens) (P28223 whole entry, looked up): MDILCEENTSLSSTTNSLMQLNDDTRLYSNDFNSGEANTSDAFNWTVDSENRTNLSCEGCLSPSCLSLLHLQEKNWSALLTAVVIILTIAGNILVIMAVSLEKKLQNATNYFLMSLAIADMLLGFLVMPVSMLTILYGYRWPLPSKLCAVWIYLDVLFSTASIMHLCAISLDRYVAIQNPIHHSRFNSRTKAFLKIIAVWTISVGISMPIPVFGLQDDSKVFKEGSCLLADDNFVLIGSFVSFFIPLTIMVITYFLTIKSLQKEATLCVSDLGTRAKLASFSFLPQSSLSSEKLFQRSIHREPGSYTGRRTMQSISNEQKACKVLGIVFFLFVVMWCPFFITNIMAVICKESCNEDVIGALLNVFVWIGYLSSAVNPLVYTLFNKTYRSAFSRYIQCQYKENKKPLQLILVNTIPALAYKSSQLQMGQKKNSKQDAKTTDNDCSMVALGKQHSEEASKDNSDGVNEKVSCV
# In short: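 Antagonist-mode intracellular calcium assay: DOI (4 nM) added after 5 min compound pre-incubation at room temperature to dye-loaded HTR2A-CHO cells. Fluorescence followed for 3 min, sampled every second.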
# [10] = cAMP Responsive Elements (CRE) small molecule agonists, cell-based qHTS assay (AID 1963590)
# In short: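 A CRE-responsive beta-lactamase reporter in HEK 293T cells was used. Treatment ran 3 h at 37 C; detection used LiveBLAzer B/G FRET substrate for 2 h at room temperature.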
# [11] = cAMP Responsive Elements (CRE) small molecule antagonists, cell-based qHTS assay (AID 1963591; active = well fitted inhibition curve with a large enough effect in the signal ratio in the repeat runs, not every such curve was filed as active; the % refers to the signal ratio)
# In short: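 HEK293T cells carrying a CRE-driven beta-lactamase reporter receive compound and NKH477 (0.25 uM final) for 3 h. Fluorescence from LiveBLAzer B/G FRET substrate is read after 2 h at room temperature.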
# [12] = target: Beta-2 adrenergic receptor (Homo sapiens) (UniProt P07550); experiment: Adrenergic beta2 receptor (ADRB2) small molecule agonists, cell-based qHTS assay (AID 1963593);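 also: CHO cells stably overexpressing human ADRB2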
# Chain of Beta-2 adrenergic receptor (Homo sapiens) (P07550 whole entry, looked up): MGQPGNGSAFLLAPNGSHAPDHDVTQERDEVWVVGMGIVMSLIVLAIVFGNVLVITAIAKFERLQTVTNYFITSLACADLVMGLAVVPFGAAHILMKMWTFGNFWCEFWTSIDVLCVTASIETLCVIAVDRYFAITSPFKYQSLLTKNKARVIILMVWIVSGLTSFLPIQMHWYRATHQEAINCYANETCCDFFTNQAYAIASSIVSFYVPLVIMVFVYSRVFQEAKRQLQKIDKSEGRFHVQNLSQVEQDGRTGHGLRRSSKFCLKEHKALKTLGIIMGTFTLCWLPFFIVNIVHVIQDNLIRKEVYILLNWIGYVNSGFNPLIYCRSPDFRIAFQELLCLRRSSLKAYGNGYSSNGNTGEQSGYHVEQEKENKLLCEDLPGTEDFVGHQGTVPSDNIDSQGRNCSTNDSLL
# In short: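 CHO cells stably over-expressing ADRB2 were plated overnight at 37C, then dosed with compounds plus a stimulation mix containing 100uM IBMX and 25uM Ro-20-1724 for 0.5hr at room temperature. cAMP was measured by HTRF competition, 1hr.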
# [13] = target: D(2) dopamine receptor (Homo sapiens) (UniProt P14416); experiment: Dopamine D2 receptor (DRD2) small molecule agonists, cell-based qHTS assay (AID 1963594); also: nearly all actives have a fitted effect of over 35% in size
# Chain of D(2) dopamine receptor (Homo sapiens) (P14416 whole entry, looked up): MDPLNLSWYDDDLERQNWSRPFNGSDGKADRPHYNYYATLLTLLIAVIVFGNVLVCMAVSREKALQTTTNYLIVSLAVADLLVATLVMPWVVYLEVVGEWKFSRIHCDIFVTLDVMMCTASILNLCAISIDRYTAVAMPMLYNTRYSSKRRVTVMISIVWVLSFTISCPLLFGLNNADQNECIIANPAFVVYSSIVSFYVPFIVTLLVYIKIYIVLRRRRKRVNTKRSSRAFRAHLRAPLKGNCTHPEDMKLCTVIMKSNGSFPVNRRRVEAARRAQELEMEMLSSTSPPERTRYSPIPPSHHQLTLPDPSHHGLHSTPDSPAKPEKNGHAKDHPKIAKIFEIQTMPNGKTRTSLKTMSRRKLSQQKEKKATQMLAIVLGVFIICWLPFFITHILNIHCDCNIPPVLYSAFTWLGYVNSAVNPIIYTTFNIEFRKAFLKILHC
# In short: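 HEK293 cells stably expressing DRD2 were cultured 24 h at 37 C, then given Ro20-1724 (0.1 mM final) and compounds for 10 min at room temperature. NKH477 (200nM) was then added for 30 min. cAMP was read by HTRF.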
# [14] = target: D(2) dopamine receptor (Homo sapiens) (UniProt P14416); experiment: Dopamine D2 receptor (DRD2) small molecule antagonists, cell-based qHTS assay (AID 1963595; active = well fitted inhibition curve with a large enough effect in the signal ratio in the repeat runs, with a control signal flat; the % refers to the signal ratio)
# In short: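 HTRF cAMP read-out at 665 and 620 nm emission (340 nm excitation). Antagonist mode: compounds were tested against 12 nM quinpirole in DRD2-HEK293 cells, with 200 nM NKH477 raising cAMP and 0.1 mM Ro20-1724 blocking its breakdown.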
# [15] = p53 small molecule agonists, cell-based qHTS assay with rat liver microsomes: qHTS cell viability counter screen (AID 1963580); also: nearly all actives have a fitted effect of over 45% in size
# In short: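 In HCT-116 cells carrying a p53 response element-bla reporter, compounds were metabolically activated in situ by rat liver microsomes with NADPH over 16 h. Cell ATP content then served as the cytotoxicity measure.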
# [16] = target: Muscarinic acetylcholine receptor M1 (Homo sapiens) (UniProt P11229); experiment: Cholinergic receptor muscarinic 1 (CHRM1) small molecule agonists, cell-based qHTS assay (AID 1963589); also: nearly all actives have a fitted effect of over 35% in size
# Chain of Muscarinic acetylcholine receptor M1 (Homo sapiens) (P11229 whole entry, looked up): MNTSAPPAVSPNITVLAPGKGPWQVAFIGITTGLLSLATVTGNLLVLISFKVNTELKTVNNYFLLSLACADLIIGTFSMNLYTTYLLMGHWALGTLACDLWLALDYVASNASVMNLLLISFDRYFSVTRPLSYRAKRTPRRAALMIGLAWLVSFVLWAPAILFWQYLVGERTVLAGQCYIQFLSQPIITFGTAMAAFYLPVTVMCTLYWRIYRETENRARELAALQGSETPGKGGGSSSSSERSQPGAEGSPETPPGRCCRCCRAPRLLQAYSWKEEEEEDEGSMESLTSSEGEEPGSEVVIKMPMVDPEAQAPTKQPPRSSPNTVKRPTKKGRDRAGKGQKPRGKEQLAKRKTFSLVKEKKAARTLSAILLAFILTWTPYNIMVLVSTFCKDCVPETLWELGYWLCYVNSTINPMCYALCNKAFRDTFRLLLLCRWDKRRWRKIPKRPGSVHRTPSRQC
# In short: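 Measures agonist-induced intracellular calcium rise. Stable human CHRM1 CHO line, 1 h dye load at 37 C, compounds from DMSO, kinetic fluorescence read.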
# [17] = target: 5-hydroxytryptamine receptor 2A (Homo sapiens) (UniProt P28223); experiment: 5-hydroxytryptamine receptor 2A (HTR2A) small molecule agonists, cell-based qHTS assay (AID 1963587); also: nearly all actives have a fitted effect of over 30% in size; also: potency is read from the fitted curve at half-maximal effect
# In short: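 HTR2A-CHO cells, plated 18 h at 37 C/5% CO2, dye-loaded 1 h at 37 C; compounds in DMSO added by pin tool (agonist mode). Intracellular calcium flux read as kinetic fluorescence on FDSS over 2 min at 1 s intervals.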
# [18] = target: Beta-2 adrenergic receptor (Homo sapiens) (UniProt P07550); experiment: Adrenergic beta2 receptor (ADRB2) small molecule antagonists, cell-based qHTS assay (AID 1963592); also: series mostly up to about 92 µM; nearly all actives have a fitted effect of over 50% in size
# In short: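 Cells (CHO, stable ADRB2 overexpression) incubated 18-20hr at 37C; compounds added from DMSO; agonist mix (1nM isoproterenol, 100uM IBMX, 25uM Ro-20-1724) added; 0.5hr RT; d2-cAMP and anti-cAMP-cryptate added; 1hr RT; 665/615 nm read.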
# [19] = target: Muscarinic acetylcholine receptor M1 (Homo sapiens) (UniProt P11229); experiment: Cholinergic receptor muscarinic 1 (CHRM1) small molecule antagonists, cell-based qHTS assay (AID 1963588); also: nearly all actives have a fitted effect of over 40% in size
# In short: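 CHRM1-CHO calcium-flux assay, antagonist mode. Cells were seeded 18 h, dye-loaded 1 h at 37 C and given compound for 5 min at RT, then acetylcholine was added at 50nM. FDSS fluorescence was read 3 min; 15 concentrations, three runs.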
Compound,Potency [1],Potency [2],Potency [3],Potency [4],Potency [5],Potency [6],Potency [7],Potency [8],Potency [9],Potency [10],Potency [11],Potency [12],Potency [13],Potency [14],Potency [15],Potency [16],Potency [17],Potency [18],Potency [19]
CCCCCc1ccc(O)cc1,34.4 µM (active),inactive,inactive,inactive,inactive,inactive,inactive,inactive,inactive,inactive,inactive,inactive,inactive,inactive,,,,,
NC(=O)N1C(=O)C(C(=O)c2cc(Cl)cs2)c2cc(F)c(Cl)cc21 (centres undefined),inactive,inactive,inactive,inactive,inactive,inactive,inactive,,inactive,,,,inactive,inactive,inactive,inactive,,,
CNCc1ccc(NC(=O)c2c[nH]c3c2C(=O)CCC3)cc1,inactive,inactive,inactive,inactive,inactive,inactive,,inactive,inactive,inactive,inactive,,,inactive,inactive,inactive,inactive,inactive,
Nc1ccn(C2CO[C@H](CO)O2)c(=O)n1 (some centres undefined),inactive,4.25 µM (active),6.74 µM (active),16.9 µM (active),inactive,inactive,inactive,,,,inactive,inactive,inactive,inactive,inactive,,7.56 µM (active),inactive,inactive
C[C@H]1O[C@@H](O[C@H]2CC[C@@]3(C)[C@H](CC[C@@H]4[C@@H]3C[C@@H](O)[C@]3(C)[C@@H](C5=CC(=O)OC5)CC[C@]43O)C2)C[C@H](O)[C@@H]1O[C@H]1C[C@H](O)[C@H](O[C@H]2C[C@H](O)[C@H](O[C@@H]3O[C@H](CO)[C@@H](O)[C@H](O)[C@H]3O)[C@@H](C)O2)[C@@H](C)O1,0.531 µM (active),inactive,inactive,inactive,inactive,inactive,0.251 µM (active),,,,,inactive,inactive,inactive,,inactive,inactive,inactive,inactive
Cc1onc(-c2ccccc2Cl)c1C(=O)N[C@@H]1C(=O)N2[C@@H]1SC(C)(C)[C@@H]2C(=O)O,inactive,inactive,inactive,inactive,,inactive,inactive,,,inactive,inactive,inactive,inactive,inactive,inactive,,,inactive,
CN1CC[C@H](c2c(O)cc(O)c3c(=O)cc(-c4ccccc4Cl)oc23)[C@H](O)C1,0.0841 µM (active),inactive,inactive,inactive,inactive,,inactive,,inactive,,,,inactive,inactive,,inactive,inactive,inactive,inactive
C=CC(=O)Nc1cc2c(Nc3ccc(F)c(Cl)c3)ncnc2cc1OCCCN1CCOCC1,inactive,inactive,inactive,inactive,inactive,,inactive,inactive,,,,,,inactive,inactive,inactive,inactive,inactive,inactive
c1ccc2c(c1)-c1ccc3ccc4cccc5cc-2c1c3c45,13.3 µM (active),6.74 µM (active),inactive,inactive,,inactive,inactive,,inactive,,,,inactive,inactive,inactive,inactive,10.7 µM (active),inactive,inactive
CC1(C)CC(O)CC(C)(C)N1[O],inactive,inactive,inactive,inactive,,inactive,inactive,,inactive,inactive,inactive,,inactive,inactive,inactive,inactive,inactive,inactive,inactive
COc1cc(Cl)ccc1Oc1ccc(Cl)cc1Cl,14.9 µM (active),inactive,inactive,inactive,,inactive,inactive,,inactive,,inactive,,inactive,,inactive,inactive,inactive,inactive,inactive
CCCCCCC(=O)c1ccccc1,inactive,inactive,inactive,inactive,,inactive,inactive,,inactive,inactive,inactive,inactive,inactive,inactive,inactive,inactive,inactive,inactive,
Cc1c(Cl)c(=O)oc2cc(O)ccc12,inactive,inactive,inactive,inactive,,inactive,inactive,,inactive,,,,inactive,inactive,inactive,inactive,,,inactive
CC[C@H]1OC(=O)[C@H](C)[C@@H](O[C@H]2C[C@@](C)(OC)[C@@H](O)[C@H](C)O2)[C@H](C)[C@@H](O[C@@H]2O[C@H](C)C[C@H](N(C)C)[C@H]2O)[C@](C)(O)C[C@@H](C)/C(=N\OCOCCOC)[C@H](C)[C@@H](O)[C@]1(C)O,inactive,inactive,inactive,inactive,,inactive,inactive,,,inactive,,,inactive,inactive,inactive,,,inactive,
O=C1NC(=O)c2cccc3cccc1c23,inactive,inactive,inactive,inactive,,inactive,inactive,,inactive,,inactive,inactive,inactive,inactive,inactive,,inactive,inactive,inactive
CCCCCCCCCCCC(=O)[O][Sn]([CH2]CCC)([CH2]CCC)[O]C(=O)CCCCCCCCCCC,33.5 µM (active),inactive,inactive,inactive,inactive,,inactive,inactive,inactive,,inactive,inactive,inactive,inactive,inactive,inactive,inactive,inactive,inactive
